Measured values as given in PubChem BioAssay AID1159580 (chemical genetic matrix, 2015).
Several values for one entry are separate records, joined by “and”; a condition that tells them apart may be missing. Identical values can stand only once. Hit rate of the full screen: of about 5,500 compounds, about 2,000 (36%) were called active. Inconclusive results (about 18%) are left out. No stated cut-off is given here; in the data, active means normalized growth mostly below about 0.91 (no sharp cut-off); inconclusive means no clear call, values can overlap the other calls; inactive means mostly above about 0.92. The list shows a part of the results.

Assay: chemical genetic growth profiling, strain panel (AID 1159580);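 further: tested at 20 µM; growth read once vehicle control cultures reached saturation at 30 °C; 1 = growth at the plate median or of vehicle wells; lower values mean less growth of the strain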
Conditions: S. cerevisiae deletion strains, growth OD

Measured: normalized growth

C[C@@H]1CC[C@]2(C(=O)O)CC[C@]3(C)C(=CCC4[C@@]5(C)CC[C@H](O)C(C)(C)C5CC[C@]43C)C2[C@H]1C (stereo partly drawn)
inactive: locus YAL021C, strain ccr4, hits give low values 0.995 | locus YAL026C, strain drs2, hits give low values 1.01 | locus YAL030W, strain snc1, hits give low values 0.995 | locus YBL061C, strain skt5, hits give low values 1.01 | locus YBR009C, strain hhf1, hits give low values 1.01 | locus YBR021W, strain FUR4, hits give low values 1.03 | locus YBR023C, strain chs3, hits give low values 1.01 | locus YBR171W, strain sec66, hits give low values 1 | locus YBR229C, strain ROT2, hits give low values 1.03 | locus YBR231C, strain swc5, hits give low values 1.01 | locus YBR279W, strain paf1, hits give low values 1 | locus YCL011C, strain gbp2, hits give low values 1 | locus YCL016C, strain dcc1, hits give low values 1.01 | locus YCL029C, strain bik1, hits give low values 1 | locus YCL061C, strain MRC1, hits give low values 0.997 | locus YCL069W, strain vba3, hits give low values 1.01 | locus YCR088W, strain abp1, hits give low values 0.993 | locus YDL005C, strain med2, hits give low values 0.998 | locus YDL035C, strain GPR1, hits give low values 1.04 | locus YDL040C, strain nat1, hits give low values 0.992 | locus YDL074C, strain BRE1, hits give low values 1.07 | locus YDL101C, strain DUN1, hits give low values 1.03 | locus YDL134C, strain PPH21, hits give low values 1.08 | locus YDL185W, strain tfp1, hits give low values 0.999 | locus YDL192W, strain arf1, hits give low values 1.01 | locus YDR001C, strain nth1, hits give low values 1 | locus YDR069C, strain doa4, hits give low values 1 | locus YDR101C, strain arx1, hits give low values 1.01 | locus YDR137W, strain rgp1, hits give low values 1.04 | locus YDR150W, strain NUM1, hits give low values 1.03 | locus YDR159W, strain sac3, hits give low values 1 | locus YDR162C, strain NBP2, hits give low values 1.07 | locus YDR195W, strain ref2 0.974 | locus YDR297W, strain sur2, hits give low values 1 | locus YDR318W, strain mcm21, hits give low values 0.993 | locus YDR334W, strain swr1, hits give low values 1 | locus YDR335W, strain msn5, hits give low values 0.997 | locus YDR388W, hits give low values 1 | locus YDR392W, strain spt3, hits give low values 0.911 | locus YDR502C, strain sam2, hits give low values 0.997 | locus YEL003W, strain gim4, hits give low values 0.998 | locus YEL037C, strain rad23, hits give low values 1 | locus YEL061C, strain CIN8 (second series), hits give low values 0.995 | locus YEL061C, strain CIN8, hits give low values 1.02 | locus YER015W, strain faa2, hits give low values 1.01 | locus YER016W, strain bim1, hits give low values 0.999 | locus YER110C, hits give low values 1.01 | locus YER111C, strain swi4, hits give low values 0.984 | locus YER155C, strain BEM2 (second series), hits give low values 0.992 | locus YER155C, strain BEM2, hits give low values 1.02 | locus YER167W, strain BCK2, hits give low values 1.03 | locus YFR010W, strain ubp6, hits give low values 0.983 | locus YGL078C, strain dbp3, hits give low values 0.985 | locus YGL167C, strain pmr1, hits give low values 1 | locus YGL173C, strain kem1, hits give low values 1.01 | locus YGL227W, strain vid30, hits give low values 0.994 | locus YGL240W, strain doc1, hits give low values 0.998 | locus YGL248W, strain PDE1, hits give low values 1.03 | locus YGL253W, strain hxk2, hits give low values 1.01 | locus YGR135W, strain pre9, hits give low values 0.996 | locus YGR229C, strain SMI1, hits give low values 1.06 | locus YGR252W, strain gcn5, hits give low values 1.01 | locus YHR013C, strain ard1, hits give low values 0.996 | locus YHR027C, strain rpn1, hits give low values 0.995 | locus YHR030C, strain SLT2, hits give low values 1.02 | locus YHR079C, strain IRE1 (second series), hits give low values 0.996 | locus YHR079C, strain IRE1, hits give low values 1.02 | locus YHR094C, strain hxt1, hits give low values 1.01 | locus YHR129C, strain ARP1, hits give low values 1.03 | locus YHR142W, strain chs7, hits give low values 1.03 | locus YHR200W, strain rpn10, hits give low values 0.986 | locus YIL066C, strain RNR3, hits give low values 1.07 | locus YIL073C, strain SPO22, hits give low values 0.999 | locus YIL125W, strain kgd1, hits give low values 1 | locus YIR030C, strain dcg1, hits give low values 0.997 | locus YJL092W, strain hpr5, hits give low values 0.999 | locus YJL095W, strain BCK1 (second series), hits give low values 0.988 | locus YJL095W, strain BCK1, hits give low values 1.08 and 1.01 | locus YJL115W, strain asf1, hits give low values 0.992 | locus YJL129C, strain trk1, hits give low values 1.01 | locus YJL134W, strain LCB3, hits give low values 1.02 | locus YJL154C, strain vps35, hits give low values 0.997 | locus YJL164C, strain tpk1, hits give low values 1.01 | locus YJL166W, strain qcr8, hits give low values 1 | locus YJL168C, strain set2, hits give low values 0.986 | locus YJL187C, strain SWE1 (second series), hits give low values 1.05 | locus YJL187C, strain SWE1, hits give low values 0.997
active: locus YGL086W, strain mad1, hits give low values 1.28 [resistant]
